Measured values: PubChem BioAssay (NCATS)
Results filed as inconclusive are left out. Values without a mark were called inactive. The source made the active and inactive calls. The call rests on the fitted dose curve; in most records, active means well fitted cell-killing curve with a large enough effect; inconclusive means small, poorly fitted or top-dose-only effect; inactive means no such curve, though single readings can be large or run the other way.

Experiment: qHTS of pediatric cancer cell lines to identify multiple opportunities for drug repurposing: Primary screen for Rh41 cells (AID 1347108); further: nearly all actives have a fitted effect of over 70% in size;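 on activity change, negative = cytotoxic: luminescence drop marks cytotoxic hits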
Conditions: Rh41 rhabdomyosarcoma viability, CellTiter-Glo luminescence, 48 h; series mostly up to 46 µM; activity change, negative = cytotoxic: at the top concentration
Outline: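 Viability was measured as metabolically active cells after 48 hours of treatment, read by CellTiter-Glo luminescence. Compounds were tested at multiple final concentrations, giving concentration-response curves.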
Potency means the concentration at half of the fitted maximal effect.

Q: With `Cc1ccc(NC(=O)c2ccc(CN3CCN(C)CC3)cc2)cc1Nc1nc(-c2cccnc2)cs1` as the compound, how does the “activity change, negative = cytotoxic” value read?
A: The value was -9.49%.

Q: For `CCN(CC)CCCCNc1nc2cc(Cl)c(Cl)cc2nc1-c1ccc(-c2cccs2)s1`, which Potency is on record?
A: Its Potency is 23.5 µM (active).

Q: Which “activity change, negative = cytotoxic” value does the source give for `CCOC(=O)[C@H](CCc1ccccc1)N[C@@H](C)C(=O)N1CCCC1C(=O)O` (stereo partly drawn) here?
A: The value was 18.1%.

Q: Which Potency does the source give for `O=c1[nH]nc(OCCCc2ccc(Cl)cc2)c(NCc2cccnc2)c1Br` here?
A: The Potency was 18.7 µM (active).

Q: For `COc1cc2ncn(-c3cc(OCc4ccccc4S(C)(=O)=O)c(C#N)s3)c2cc1OC`, which “activity change, negative = cytotoxic” value is on record?
A: The value was -19.3%.

Q: With `Cc1cnc(-c2cc(N3CCN(C(=O)CCS(C)(=O)=O)CC3)ncc2Cl)c(C)c1` as the compound, how does the “activity change, negative = cytotoxic” value read?
A: The value was -4.76%.

Q: Which “activity change, negative = cytotoxic” value does the source give for `CC[C@H](NC(=O)[C@H](C)NC)C(=O)N1C[C@@H](O)C[C@H]1Cc1c(-c2[nH]c3cc(F)ccc3c2C[C@H]2C[C@H](O)CN2C(=O)[C@H](CC)NC(=O)[C@H](C)NC)[nH]c2cc(F)ccc12` here?
A: Its value is -23.3%.

Q: With `Cc1cccc(Nc2nc(N[C@@H]3CCCC[C@H]3N)ncc2C(N)=O)c1` as the compound, how does the Potency read?
A: Its Potency is 11.8 µM (active).

Q: For `COc1ccc(-c2ccc3ncc4c(c3c2)n(-c2ccc(N3CCNCC3)c(C(F)(F)F)c2)c(=O)n4C)cn1`, which Potency is on record?
A: Its Potency is 0.0235 µM (active).

Q: With `Cn1c(=O)c(Oc2ccc(F)cc2F)cc2cnc(NC3CCOCC3)nc21` as the compound, how does the “activity change, negative = cytotoxic” value read?
A: Its value is -25.2%.

Q: For `O=C(O)c1nc(=O)[nH]c(=O)[nH]1`, which “activity change, negative = cytotoxic” value is on record?
A: The value was 10.1% [at 16.1 µM].

Q: Which Potency does the source give for `COc1cc2nc(-c3cc(F)ccc3O)nc(N[C@@H]3CNC[C@@H]3C(C)(C)O)c2cc1OC` here?
A: The Potency was 23.5 µM (active).

Q: With `CC[C@H]1OC(=O)[C@H](C)[C@@H](O[C@H]2C[C@@](C)(OC)[C@@H](O)[C@H](C)O2)[C@H](C)[C@@H](O[C@@H]2O[C@H](C)C[C@H](N(C)C)[C@H]2O)[C@](C)(O)C[C@H](C)C(=NOCOCCOC)[C@H](C)[C@@H](O)[C@]1(C)O` as the compound, how does the “activity change, negative = cytotoxic” value read?
A: Its value is -6.04%.
